± gives the standard deviation.

The test system of one assay is MILI (PIWIL2) piRISC loaded with L1MC piRNA (26 nt). The assay is described as follows: pre-steady-state target cleavage rate (min^-1); guide: L1MC piRNA 5'p-UAACUAAAUACUAUGCAAGCUGUAGG; higher = faster piRNA-guided slicing of the target. The conditions noted are these: auxiliary factor: none (no GTSF1). Summed up: (§1)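 The pre-steady-state cleavage rate came from a burst-and-steady-state fit to pooled data from three Cleave-'n-Seq trials, in which uncleaved targets were sequenced and normalised to depth and to weakly complementary targets. Each reaction held 0.1 nM transcribed, DNA-blocked target RNA library and 1 nM active affinity-purified piRISC carrying one synthetic guide, with or without 500 nM GTSF1 partner protein, in HEPES–potassium acetate buffer at 33 °C for 0–8 or 0–960 min. k3 was capped at 0.0001 min^-1.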
Turning to UCCUGGAUCAGCUUGCAUUGUAUUUAGUUA, the “pre-steady-state target cleavage rate” value is 0.00955 ± 0.0024.

Take UCCUGCGACAGCUUGCAUAGUAUUUAGUUA: the “pre-steady-state target cleavage rate” value was 0.00828 ± 0.0026.

Take UCCUGGUACAGCUUGCAUAGUAUUUAGUGUA: the “pre-steady-state target cleavage rate” value is 0.00896 ± 0.0033.

As for UCCUCGCUACAGCUUGCAUAGUAUUUAGUUA, the “pre-steady-state target cleavage rate” value is 0.00839 ± 0.0032.

As for UCCUCCUACAGCUUGCAAAGUAUAUAGUUA, the “pre-steady-state target cleavage rate” value is 0.00276 ± 0.0025.

On to UCCUGGAUCAGGUUGCAUAGUAUUUAGUAA, for which the “pre-steady-state target cleavage rate” value worked out at 0.00858 ± 0.0024.

As to UCCUGGAUCAGCUUUCAUAGUAUUUAGUUA, the “pre-steady-state target cleavage rate” value turned out to be 0.0048 ± 0.0029.

For UCCUCCAACAGCUUGCAUAGUAUUAAGUUA, the “pre-steady-state target cleavage rate” value stood at 0.0033 ± 0.0024.

For the sequence UCCUCCUACAGGUUGCAUUGUAUUUAGUUA, the “pre-steady-state target cleavage rate” value stood at 0.00725 ± 0.0019.

Take UCCUGCUACAGCUUGCUUAGUAUUUAGUAA: the “pre-steady-state target cleavage rate” value turned out to be 0.00316 ± 0.0023.

UCCUGGAUGAGCUUGACAUAGUAUUUAGUUA: the “pre-steady-state target cleavage rate” value was 0.00352 ± 0.0026.

UCCUGGAAUAGCUUGCAUAGUAUUUAGUUA: the “pre-steady-state target cleavage rate” value is 0.0149 ± 0.0032.

With UCCUGCUUGAGCUUGCAUAGUAUUUAGUAA, the “pre-steady-state target cleavage rate” value is 0.00365 ± 0.0027.

For UCCUGCUACUGCAUGCAUAGUAUUUAGUUA, the “pre-steady-state target cleavage rate” value was 0.00943 ± 0.0022.

With UCCUGGUACAGCUUGCAUAGUAUUAUAGUUA, the “pre-steady-state target cleavage rate” value turned out to be 0.00483 ± 0.003.

Consider UCCUGCUACAGCUUGCAUAGUAUUCUAGUUA, for which the “pre-steady-state target cleavage rate” value stood at 0.00709 ± 0.0024.

The test system of the next assay is EfPiwi piRISC loaded with L1MC piRNA (26 nt). The assay is described as follows: pre-steady-state target cleavage rate (min^-1); auxiliary factor: 500 nM Ephydatia muelleri Gtsf1; guide: L1MC piRNA 5'p-UAACUAAAUACUAUGCAAGCUGUAGG; MIWI and MILI are mouse PIWI proteins and EfPiwi is from a freshwater sponge; tags in brackets are library labels; higher = faster piRNA-guided slicing of the target.
Conditions: not given
Summed up:
as §1
Take UCCUGGUACAGCUUGCCAUAGUAUUUAGUUA: the “pre-steady-state target cleavage rate” value is 0.0045 ± 0.0021.

In the case of UCCUCCAACAGCUUGCAUAGUAUAUAGUUA, the “pre-steady-state target cleavage rate” value amounted to 0.00628 ± 0.0027.

As to UCCUGGUACGAGCUUGCAUAGUAUUUAGUUA, the “pre-steady-state target cleavage rate” value stood at 0.00873 ± 0.0027.

Take UCCUGGAACAGCUUGCAUUGUAUUUAGUUA: the “pre-steady-state target cleavage rate” value came to 0.00926 ± 0.0026.

For the sequence UCCUGGAACAGCUUCCAAAGUAUUUAGUUA, the “pre-steady-state target cleavage rate” value is 0.00262 ± 0.0019.

For the sequence UCCUGGAACAGCAUGGAUAGUAUUUAGUUA, the “pre-steady-state target cleavage rate” value is 0.00527 ± 0.0017.

As for UCCUGGAUGAGCUUGCAUUGUAAUUAGUUA, the “pre-steady-state target cleavage rate” value came out at 0.00306 ± 0.0025.

UCCUGGAUCAGCUUGCAUAGUAUUAUGUUA: the “pre-steady-state target cleavage rate” value came to 0.005 ± 0.0024.

Take UCCUGGAUGAGCUUGCAUAGUACUUUAGUUA: the “pre-steady-state target cleavage rate” value came to 0.00806 ± 0.003.

Take UCCUGCUACAGCUUGCAUAGUGAUUUAGUUA: the “pre-steady-state target cleavage rate” value turned out to be 0.00289 ± 0.0028.

Turning to UCCUCCUACUGCUUGCUUAGUAUUUAGUUA, the “pre-steady-state target cleavage rate” value is 0.0504 ± 0.015.

For UCCUCCUAUAGCUUGCAUAGUAUUUAGUUA, the “pre-steady-state target cleavage rate” value turned out to be 0.0108 ± 0.0034.

Regarding UCCUCCUACUCGUUGCAUAGUAUUUAGUUA, the “pre-steady-state target cleavage rate” value is 0.101 ± 0.025.

Take UCCUGGUACAGCUUGCAUAGUAUUAUGUUA: the “pre-steady-state target cleavage rate” value stood at 0.00349 ± 0.0025.

As to UCCUGGAUCAGCAUGCAUAGUUUUUAGUUA, the “pre-steady-state target cleavage rate” value amounted to 0.00291 ± 0.0027.

UCCUCCUACAGCAUGCAUAGUAUUUAGUUA: the “pre-steady-state target cleavage rate” value was determined as 0.0743 ± 0.019.

Regarding UCCUGGAUGAGCUUACAUAGUAUUUAGUUA, the “pre-steady-state target cleavage rate” value is 0.00581 ± 0.0024.

Consider UCCUGGAACACCUUGCAAAGUAUUUAGUUA, for which the “pre-steady-state target cleavage rate” value came to 0.00814 ± 0.0031.

For the sequence UCCUGGAUCAGCUUGCACAGUAUUUAGUUA, the “pre-steady-state target cleavage rate” value turned out to be 0.0672 ± 0.016.

Regarding UCCUGCUAGAGCAUGCAUAGUAUUUAGUUA, the “pre-steady-state target cleavage rate” value amounted to 0.00618 ± 0.0015.

As for UCCUGGAACAGCUUCCUUAGUAUUUAGUUA, the “pre-steady-state target cleavage rate” value was 0.00362 ± 0.002.

For the sequence “UCCUGGAUGAGCUUGCAUAGUAUUUAGUUA [g2:g21:cont:t1A]”, the “pre-steady-state target cleavage rate” value is 0.0338 ± 0.0087.

In the case of UCCUCCUACAGCUUGCAUAGUAUUUACGUUA, the “pre-steady-state target cleavage rate” value is 0.00783 ± 0.0029.

UCCUGGUACAGCUUGACAUAGUAUUUAGUUA: the “pre-steady-state target cleavage rate” value is 0.0102 ± 0.003.

For UCCUGGAUCAGCUUGCAUUGUAUUUAGUUA, the “pre-steady-state target cleavage rate” value amounted to 0.0179 ± 0.0038.

On to UCCUGCGACAGCUUGCAUAGUAUUUAGUUA, for which the “pre-steady-state target cleavage rate” value is 0.0339 ± 0.0075.

Consider UCCUGGUACAGCUUGCAUAGUAUUUAGUGUA, for which the “pre-steady-state target cleavage rate” value was 0.00435 ± 0.0027.

Turning to UCCUCGCUACAGCUUGCAUAGUAUUUAGUUA, the “pre-steady-state target cleavage rate” value was 0.0505 ± 0.017.

Take UCCUCCUACAGCUUGCAAAGUAUAUAGUUA: the “pre-steady-state target cleavage rate” value came to 0.008 ± 0.0043.

For the sequence UCCUGGAUCAGGUUGCAUAGUAUUUAGUAA, the “pre-steady-state target cleavage rate” value came to 0.00537 ± 0.0021.

In the case of UCCUGGAUCAGCUUUCAUAGUAUUUAGUUA, the “pre-steady-state target cleavage rate” value worked out at 0.0103 ± 0.0032.

Turning to UCCUCCAACAGCUUGCAUAGUAUUAAGUUA, the “pre-steady-state target cleavage rate” value is 0.00502 ± 0.002.

Turning to UCCUCCUACAGGUUGCAUUGUAUUUAGUUA, the “pre-steady-state target cleavage rate” value turned out to be 0.0124 ± 0.0028.

For the sequence UCCUGCUACAGCUUGCUUAGUAUUUAGUAA, the “pre-steady-state target cleavage rate” value came to 0.00437 ± 0.0017.

Turning to UCCUGGAUGAGCUUGACAUAGUAUUUAGUUA, the “pre-steady-state target cleavage rate” value was determined as 0.00729 ± 0.0021.

For the sequence UCCUGGAAUAGCUUGCAUAGUAUUUAGUUA, the “pre-steady-state target cleavage rate” value was determined as 0.0137 ± 0.0037.

On to UCCUGCUUGAGCUUGCAUAGUAUUUAGUAA, for which the “pre-steady-state target cleavage rate” value is 0.00772 ± 0.0023.

UCCUGCUACUGCAUGCAUAGUAUUUAGUUA: the “pre-steady-state target cleavage rate” value is 0.00847 ± 0.0024.

As for UCCUGGUACAGCUUGCAUAGUAUUAUAGUUA, the “pre-steady-state target cleavage rate” value was found to be 0.00555 ± 0.0023.

Take UCCUGCUACAGCUUGCAUAGUAUUCUAGUUA: the “pre-steady-state target cleavage rate” value was 0.0043 ± 0.002.

These data come from the supplement of paper PMC10338343.
